PubChem BioAssay (NCATS)
Results filed as inconclusive are left out. Active and inactive are the calls of the source. Calls follow the shape of the dose curve; as a rule, active = well fitted inhibition curve with a large enough effect; inconclusive = small, poorly fitted or top-dose-only effect; inactive = flat fitted curve, though single readings scatter.

Tests used:
CRL-7250 = normal cell line; assay: Cytotoxic Profiling of Annotated Libraries Using Quantitative High-Throughput Screening (AID 1296008); settings: Five cell lines viability, CellTiter-Glo ATP luminescence, 48-72 h; stronger effect = lower value; as to max response: % is scaled to controls: 0 for no effect and ±100 for the full control effect
Outline: (§1)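 Cytotoxicity was measured as CellTiter-Glo ATP luminescence, read after 10 min at room temperature. Compound treatment of the cells lasted 48 or 72 hr at 37 degrees Celsius in a qHTS format.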

HEK293 = assay: as above; settings: Five cell lines viability, CellTiter-Glo ATP luminescence, 48-72 h; stronger effect = lower value
Outline: as §1

HaCat = assay: as above; settings: Five cell lines viability, CellTiter-Glo ATP luminescence, 48-72 h; stronger effect = lower value
Outline: as §1

KB-3-1 = assay: as above; settings: Five cell lines viability, CellTiter-Glo ATP luminescence, 48-72 h, stronger effect = lower value
Outline: as §1

NIH3T3 [1] = assay: as above; settings: Five cell lines viability, CellTiter-Glo ATP luminescence, 48-72 h; stronger effect = lower value
Outline: as §1

MCC-13 = assay: qHTS assay to identify novel small-molecules to repurpose for Merkel cell carcinoma treatment (AID 1296009); settings: MCC and control cell lines, CellTiter-Glo viability, 72 h; series mostly up to 46 µM
Outline: (§2)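 72 hr, 37 degree celsius; NPC 8-pt / MIPE 11-pt dose response; compound pinned in DMSO; CellTiter-Glo, 10 min RT, luminescence; normalized to no-cell and DMSO controls.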

MCC-26 = assay: as above; settings: MCC and control cell lines, CellTiter-Glo viability, 72 h; series mostly up to 46 µM
Outline: as §2

MKL-1 = assay: as above; settings: MCC and control cell lines, CellTiter-Glo viability, 72 h; series mostly up to 46 µM
Outline: as §2

MKL-2 = assay: as above; settings: MCC and control cell lines, CellTiter-Glo viability, 72 h; series mostly up to 46 µM
Outline: as §2

NIH3T3 [2] = assay: as above; settings: MCC and control cell lines, CellTiter-Glo viability, 72 h; at 44.8 µM (top of the series) unless noted
Outline: as §2

UISO = assay: as above; settings: MCC and control cell lines, CellTiter-Glo viability, 72 h; series mostly up to 46 µM
Outline: as §2

PC26 = assay: qHTS profiling for inhibitors of Plasmodium falciparum proliferation (AID 504749);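 also: 0% = DMSO vehicle and full inhibition = artemisinin control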; settings: P. falciparum in erythrocytes, SYBR Green DNA, 72 h; series mostly up to 28.7 µM
Outline: (§3)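 Infected RBCs, 0.3% parasitemia/2.5% Hct final; cpd 72 h, 37 C, 5% CO2; lysis buffer with saponin/triton/SYBR Green I, o/n RT dark; FI 485/535; norm. to artemisinin (0.29 uM) and DMSO.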

PC49 = assay: as above; settings: P. falciparum in erythrocytes, SYBR Green DNA, 72 h; series mostly up to 28.7 µM
Outline: as §3

SC27B = assay: as above; settings: P. falciparum in erythrocytes, SYBR Green DNA, 72 h; series mostly up to 28.7 µM
Outline: as §3

TAB109 = assay: as above; settings: P. falciparum in erythrocytes, SYBR Green DNA, 72 h; series mostly up to 28.7 µM
Outline: as §3

TAB113 = assay: as above; settings: P. falciparum in erythrocytes, SYBR Green DNA, 72 h; series mostly up to 28.7 µM
Outline: as §3

TAB165 = assay: as above; settings: P. falciparum in erythrocytes, SYBR Green DNA, 72 h; series mostly up to 28.7 µM
Outline: as §3

W2 = assay: as above; settings: P. falciparum in erythrocytes, SYBR Green DNA, 72 h; series mostly up to 28.7 µM
Outline: as §3

HEK293T = assay: qHTS assay to identify novel small-molecules to repurpose for Merkel cell carcinoma treatment (AID 1296009); settings: MCC and control cell lines, CellTiter-Glo viability, 72 h; at 44.8 µM (top of the series) unless noted
Outline: as §2
Also: nearly all actives have a fitted effect of over 60% in size.

CC1(C)[C@@H](OC(=O)CCC(=O)O)CC[C@]2(C)[C@H]3C(=O)C=C4[C@@H]5C[C@@](C)(C(=O)O)CC[C@]5(C)CC[C@@]4(C)[C@]3(C)CC[C@@H]12
inactive: max response (CRL-7250) -5.85% | max response (HEK293) -0.807% | max response (HaCat) 2.22% | max response (KB-3-1) -3.96% | outcome (NIH3T3 [1]) | outcome (MCC-13) | outcome (MCC-26) | outcome (MKL-1) | outcome (MKL-2) | outcome (NIH3T3 [2]) | outcome (UISO)

O=C(O)/C=C/c1ccc(Cn2ccnc2)cc1
inactive: max response (CRL-7250) -1.04% | max response (HEK293) -1.65% | max response (HaCat) 4.76% | max response (KB-3-1) 2.2% | outcome (NIH3T3 [1]) | outcome (MCC-13) | outcome (MCC-26) | outcome (MKL-1) | outcome (MKL-2) | outcome (NIH3T3 [2]) | outcome (UISO)

O=C(O)CNC(=O)c1ccccc1I
inactive: Potency (PC26) | Potency (PC49) | Potency (SC27B) | Potency (TAB109) | Potency (TAB113) | Potency (TAB165) | Potency (W2) | max response (CRL-7250) 4.72% | max response (HEK293) -1.69% | max response (HaCat) -16.3% | max response (KB-3-1) 7.37% | outcome (NIH3T3 [1]) | outcome (MCC-13) | outcome (MCC-26) | outcome (MKL-1) | outcome (MKL-2) | outcome (NIH3T3 [2]) | outcome (UISO)

COC(=O)c1ccccc1C(=O)c1ccc(OCCN2CCCCC2)cc1
inactive: Potency (PC26) | Potency (PC49) | Potency (SC27B) | Potency (TAB109) | Potency (TAB113) | Potency (TAB165) | max response (CRL-7250) -2.25% | outcome (HEK293) | max response (HaCat) -0.875% | max response (KB-3-1) -16% | max response (NIH3T3 [1]) -3.51% | outcome (HEK293T) | outcome (MCC-13) | outcome (MCC-26) | outcome (MKL-1) | outcome (MKL-2) | outcome (UISO)

Cc1cccc(C)c1NC(=O)CC12CCCN1CCC2
inactive: Potency (PC26) | Potency (PC49) | Potency (SC27B) | Potency (TAB109) | Potency (TAB113) | Potency (TAB165) | max response (CRL-7250) 2.63% | outcome (HEK293) | max response (HaCat) -12.5% | max response (KB-3-1) -0.628% | max response (NIH3T3 [1]) -1.1% | outcome (HEK293T) | outcome (MCC-13) | outcome (MCC-26) | outcome (MKL-1) | outcome (MKL-2) | outcome (UISO)

CCOC(=O)[C@H](CCc1ccccc1)N[C@@H](C)C(=O)N1Cc2cc(OC)c(OC)cc2C[C@H]1C(=O)O
inactive: outcome (CRL-7250) | outcome (HEK293) | max response (HaCat) 2.61% | max response (KB-3-1) -3.37% | max response (NIH3T3 [1]) 2.92% | outcome (HEK293T) | outcome (MCC-13) | outcome (MCC-26) | outcome (MKL-1) | outcome (MKL-2) | outcome (UISO)

CCCOC(=O)c1ccc(N)cc1
inactive: Potency (PC26) | Potency (PC49) | Potency (SC27B) | Potency (TAB109) | Potency (TAB113) | Potency (TAB165) | Potency (W2) | outcome (CRL-7250) | outcome (HEK293) | max response (HaCat) -1.1% | max response (KB-3-1) 1.99% | max response (NIH3T3 [1]) -2.69% | outcome (HEK293T) | outcome (MCC-13) | outcome (MCC-26) | outcome (MKL-1) | outcome (MKL-2) | outcome (UISO)

NS(=O)(=O)c1cc(C2(O)NC(=O)c3ccccc32)ccc1Cl (configuration not stated)
inactive: max response (CRL-7250) -0.145% | max response (HEK293) -4.45% | max response (HaCat) 3.24% | max response (KB-3-1) -1.8% | outcome (NIH3T3 [1]) | outcome (MCC-13) | outcome (MCC-26) | outcome (MKL-1) | outcome (MKL-2) | outcome (NIH3T3 [2]) | outcome (UISO)

Cc1cc(NC(=O)C2=C(O)c3ccccc3S(=O)(=O)N2C)no1
inactive: Potency (PC26) | Potency (PC49) | Potency (SC27B) | Potency (TAB109) | Potency (TAB113) | Potency (TAB165) | max response (CRL-7250) -9.44% | outcome (HEK293) | max response (HaCat) 1.12% | max response (KB-3-1) -4.98% | max response (NIH3T3 [1]) -3.38% | outcome (HEK293T) | outcome (MCC-13) | outcome (MCC-26) | outcome (MKL-1) | outcome (MKL-2) | outcome (UISO)

CC(=O)Nc1ccc(C(=O)O)cc1
inactive: Potency (PC26) | Potency (PC49) | Potency (SC27B) | Potency (TAB109) | Potency (TAB113) | Potency (TAB165) | Potency (W2) | max response (CRL-7250) -0.409% | outcome (HEK293) | max response (HaCat) 3.25% | max response (KB-3-1) -6.78% | max response (NIH3T3 [1]) -2.27% | outcome (HEK293T) | outcome (MCC-13) | outcome (MCC-26) | outcome (MKL-1) | outcome (MKL-2) | outcome (UISO)

O=C(Cn1ccnc1[N+](=O)[O-])NCCO
inactive: Potency (PC26) | Potency (PC49) | Potency (SC27B) | Potency (TAB109) | Potency (TAB113) | Potency (TAB165) | Potency (W2) | max response (CRL-7250) 1.72% | outcome (HEK293) | max response (HaCat) 0.0021% | max response (KB-3-1) 0.623% | max response (NIH3T3 [1]) 4.22% | outcome (HEK293T) | outcome (MCC-13) | outcome (MCC-26) | outcome (MKL-1) | outcome (MKL-2) | outcome (UISO)

COc1cc(O)cc(O)c1
inactive: Potency (PC26) | Potency (PC49) | Potency (SC27B) | Potency (TAB109) | Potency (TAB113) | Potency (TAB165) | outcome (CRL-7250) | outcome (HEK293) | max response (HaCat) -8.13% | max response (KB-3-1) -4.6% | max response (NIH3T3 [1]) -7.04% | outcome (HEK293T) | outcome (MCC-13) | outcome (MCC-26) | outcome (MKL-1) | outcome (MKL-2) | outcome (UISO)

CC(C)=CCC/C(C)=C/CO
inactive: Potency (PC26) | Potency (PC49) | Potency (SC27B) | Potency (TAB109) | Potency (TAB113) | Potency (TAB165) | Potency (W2) | outcome (CRL-7250) | outcome (HEK293) | max response (HaCat) -2.14% | max response (KB-3-1) 8.27% | max response (NIH3T3 [1]) -13.7% | outcome (HEK293T) | outcome (MCC-13) | outcome (MCC-26) | outcome (MKL-1) | outcome (MKL-2) | outcome (UISO)
